# Laboratory results published in PubChem BioAssay AID504467 (National Center for Advancing Translational Sciences (NCATS), 2011).
# In all, about 330,000 compounds went through this assay and about 7,700 (2.3%) were called active. About 26% were inconclusive and are not listed. This is one part of a sample in which actives are shown more often than they occur. Unmarked numbers belong to inactive results. Calls come from the whole dose curve; as a rule, active = well fitted inhibition curve with a large enough effect; inconclusive = small, poorly fitted or top-dose-only effect, or effect the other way; inactive = flat fitted curve, though single readings scatter.
# Assay: qHTS screen for small molecules that inhibit ELG1-dependent DNA repair in human embryonic kidney (HEK293T) cells expressing luciferase-tagged ELG1; note: nearly all actives have a fitted effect of over 55% in size
# Conditions: HEK293T ELG1-luciferase reporter, luminescence, 16 h, DNA damage induced by 5-fluorouridine; series mostly up to 46.1 µM; activity change, negative = inhibition: at the top concentration
# From the text: NIH Molecular Libraries Probe Production Network [MLPCN] NIH Chemical Genomics Center [NCGC] MLPCN Grant: 1 R03 MH092164-01 Assay Provider: Kyungjae Myung, NHGRI, NIH Keywords: MLPCN, qHTS, NCGC, genotoxicity, cancer Assay Overview: Cancer cells divide rapidly compared to normal cells in the body. During cell division, cancer cells need to duplicate their genome by DNA replication. The failure of genome duplication leads to cancer cells' death. Therefore, inhibitors of DNA replication could specifically kill cancer cells. Based on this concept, many chemotherapeutic agents were developed and have been used to treat cancer patients. However, there are a limited number of agents available in the clinical setting, and some of those that do exist have low efficacy and severe side effects. Therefore, if we can find the compounds that effectively block DNA replication either by directly damaging DNA or by inhibiting other cellular mechanisms, the options for cancer treatment will be broadened. With this in mind, we developed a quantitative high-throughput ELG1-luciferase reporter gene assay. Small molecules that specifically block ELG1 function in response to DNA damage can be identified by monitoring the suppression of luciferase activity. Since ELG1 defines a pathway for repairing DNA damage, agents blocking ELG1 function can be used to sensitize cancer cells to chemotherapeutic agents whose mechanism of action involves the induction of DNA damage.
# Assay Protocol Summary: For genotoxicity screening, 2,000 cells in 4 uL/well were dispensed into white, solid-bottom 1536-well plates using a solenoid-based dispenser. Following transfer of 1 uL 5-Fluorouridine and 23 nL compound or DMSO vehicle by a pin tool, the plates were incubated 16 hr at 37 °C and 5% CO2. 5 ul ONE-Glo (Promega) was then added to each plate and following a 30 min incubation at room temperature, luciferase activity was quantified on a ViewLux CCD-based plate reader.
# % is set by controls: 0 for no effect and ±100 for the full control effect; potency is the fitted concentration of half-maximal effect.
SMILES,"activity change, negative = inhibition [%]",Potency
O=C(c1ccccc1)N1N=C(c2ccccc2O)CC1c1ccc(Br)cc1 (stereo not given),-16.7,–
O=C(Nc1ccncc1)c1c(F)cccc1F,–,6.51 µM (active)
COc1ccc2nc(/N=C(\N)NC(=O)Nc3ccccc3)nc(C)c2c1,-16.6,–
Cn1c(N)c(C(=O)COC(=O)c2cccc(S(=O)(=O)N3CCOCC3)c2)c(=O)n(C)c1=O,-10,–
CN(c1ccc(OCC(=O)O)cc1)S(=O)(=O)c1ccc2ccccc2c1,6.18,–
COc1ccccc1N(CCOc1ccccc1)S(=O)(=O)c1ccccc1,-19.8,–
Cc1cccc(N2C(=O)N3[C@H](c4ccc(F)cc4)[C@@H]4C(=O)N(C5CCCCC5)C(=O)[C@@H]4[C@]3(Cc3ccccc3)C2=O)c1,-2.6,–
CN(c1ccccc1)S(=O)(=O)c1cccc(C(=O)NNC(=O)c2ccncc2)c1,-1.9,–
O=C(CN1C(=O)NC2(CCCCCC2)C1=O)Nc1ccc([N+](=O)[O-])cc1,15.8,–
CCn1nc(C(=O)NNC(=O)C2CSC3(C)CCC(=O)N23)c2ccccc2c1=O (stereo not given),10.3,–
COc1cccc2c(N/N=C/c3ccco3)cc(C)nc12,17.8,–
C/C(N)=C(/C#N)C(=O)COC(=O)c1cc(-c2cccc(Br)c2)nc2ccccc12,–,11.6 µM (active)
CC(=O)c1cccc(NC(=O)C2CCN(C(=O)c3ccccc3Cl)CC2)c1,-26,–
CCC1Nc2ncnc(N3CCN(c4ccccc4)CC3)c2N(Cc2ccc(Cl)cc2)C1=O (stereo not given),-0.364,–
CCc1noc(C)c1C(=O)Nc1nc2ccc(OC)cc2s1,8.8,–
Cc1ccc(S(=O)(=O)N2[C@@H](c3cccc(Cl)c3)C(C(=O)O)=CC[C@H]2c2ccc(Cl)c(Cl)c2)cc1,15.3,–
COC(=O)c1ccc(NC(=O)C23CC4CC(C2)CC(n2cnc(Cl)n2)(C4)C3)cc1,–,5.8 µM (active)
CC(C)c1ccc2oc(=O)cc(CN3CCN(Cc4ccccc4)CC3)c2c1,-6.46,–
C=CCCC(=O)Nc1nc(C)c(-c2csc(Nc3ccc(Cl)cc3)n2)s1,–,18.4 µM (active)
O=C(Nc1nc2ccc([N+](=O)[O-])cc2s1)c1ccc(S(=O)(=O)N2CCCc3ccccc32)cc1,–,2.31 µM (active)
CCN([C@H](CO)C(C)C)S(=O)(=O)c1ccccc1Br,5.25,–
Cn1c(SCC(=O)Nc2nccs2)nnc1-c1cccnc1,0.876,–
CC(OC(=O)CNC(=O)c1ccco1)C(=O)Nc1ccc(Cl)cn1 (stereo not given),24.7,–
CCCCN(C(=O)c1ccc2ccccc2c1)c1c(N)n(CCCC)c(=O)[nH]c1=O,0,–

SMILES,"activity change, negative = inhibition [%]",Potency
CCCc1cc(=O)oc2cc(OCC(=O)Nc3ccc(CN4CCOCC4)cc3)c(Cl)cc12,-13.1,–
CC(NC(=O)COC(=O)CCC(=O)c1ccc(Cl)cc1)c1ccccc1 (stereo not given),2.29,–
CC(NC(=O)COC(=O)c1ccc2ccccc2n1)c1ccccc1 (stereo not given),17.5,–
COc1cc(C(=O)NCc2ccncc2)cc(Br)c1OCc1ccccc1,–,14.6 µM (active)
COc1cc(NC(=O)C2=CC(c3ccco3)=NS(=O)(=O)N2C)cc(OC)c1OC,-1.38,–
CCOc1ccc(CC(=O)NC2CCN(Cc3ccccc3)CC2)cc1,-9.53,–
CC1Oc2ccccc2N(Cc2cccnc2)C1=O (stereo not given),3.27,–
CC(C)C(NC(=O)c1c(F)cccc1F)C(=O)NNC(=O)c1ccccc1 (stereo not given),16.2,–
CC(C)(C)CC(C)(C)NCC(O)COCCOc1ccc(Br)cc1 (stereo not given),–,23.1 µM (active)
COc1cccc(OC)c1C(=O)OCC(=O)/C(C#N)=C(\C)N,9.16,–
CCc1cc2c(NC3CCCC3)ncnc2s1,4.18,–
Cc1ccn2cc(C(=O)NC3CCN(Cc4ccccc4)CC3)nc2c1,–,20.6 µM (active)
CC(/C=C/c1ccco1)=N/NC(=O)C1COc2ccccc2O1 (stereo not given),-4.86,–
CCN(CC(=O)Nc1cccc(S(=O)(=O)N2CCCCC2)c1)Cc1ccccc1,-1.55,–
COc1ccccc1C(=O)N1CC2(C)CC1CC(C)(C)C2 (stereo not given),-15.1,–
O=S(=O)(c1cccs1)N1CCN(Cc2ccccc2)CC1,-2.29,–
CC1CC(=NNC(=O)C2COc3ccccc3O2)CC(C)(C)C1 (stereo not given),25.5,–
Cc1cccc2cc(CN(Cc3cccs3)C(c3nnnn3C3CCCC3)C(C)C)c(=O)[nH]c12 (stereo not given),–,11.6 µM (active)
O=S(=O)(c1cccs1)N1CCN(CCOc2ccccc2)CC1,-12.9,–
O=C(COC(=O)c1cccc(Cl)c1)NC(=O)NCc1ccccc1,17.8,–
CCOC(=O)C1=C(C)N(C[C@@H]2CC[C@@H](Cc3ccc(-c4ccccc4)cc3)O2)C(=O)NC1c1ccc([N+](=O)[O-])cc1 (stereo not given in full),-6.54,–
COc1ccc(CN2C3CCCC2CC(NC(=O)c2cccc(F)c2)C3)cc1 (stereo not given),7.95,–
O=C(C1CCC(=O)N(C2CC2)C1)N1CCN(c2ccc(Cl)cc2)CC1 (stereo not given),-8.35,–
CCN(CC)c1ccc(NC(=O)CN2CCN(c3ccccn3)CC2)cc1,-8.23,–

SMILES,"activity change, negative = inhibition [%]",Potency
CCn1c(SCc2ccccc2)nc2c(c1=O)SCC2,1.33,–
COC(=O)c1cc(Oc2ccc(S(=O)(=O)N3CCOCC3)cc2[N+](=O)[O-])cc(C(=O)OC)c1,-0.0128,–
O=C(CN(CC1CCCO1)C(=O)CNS(=O)(=O)c1ccc(Cl)cc1)NCc1ccccc1 (stereo not given),-10.4,–
CCOc1ccccc1NC(=O)c1cc(S(=O)(=O)N2CCC3(CC2)OCCO3)ccc1F,-3.11,–
O=C(Nc1nnc(-c2ccccc2)o1)c1cc(-c2cccs2)nc2ccccc12,-10.2,–
CCOC(=O)c1cccc(NC(=O)C2CCN(c3ncnc4c3nc3n4CCCCC3)CC2)c1,–,0.461 µM (active)
O=C(N[C@@H]1C/C=C\C[C@@H](CC(=O)N(CCO)Cc2ccccc2)C(=O)N[C@H](Cc2ccccc2)COC1=O)OCC1c2ccccc2-c2ccccc21,6.07,–
CN(C(=O)Cn1nnc(-c2ccc(F)cc2)n1)C1CCS(=O)(=O)C1 (stereo not given),-4.84,–
COc1ccc(CNC(=O)/C(C#N)=C/c2cccc(OC)c2OC)cc1,-0.822,–
COc1cccc(CNC(=O)CCC2CCCN(C(=O)c3ccc(F)c(Cl)c3)C2)c1 (stereo not given),-27.6,–
CN1CCN(c2nc(Nc3ccc(O)cc3)nc3ccccc23)CC1,17.4,–
COc1cc(/C=C/C(=O)OCC(=O)c2ccccc2)cc(OC)c1OC,0.612,–
CC(NC(=O)c1ccccc1F)c1cccc2ccccc12 (stereo not given),18.6,–
O=C(c1cn(-c2ccccc2)nc1-c1cccnc1)N1CCN(S(=O)(=O)c2ccccc2F)CC1,–,14.6 µM (active)
COC(=O)[C@@]12CCCN1[C@H](c1ccc(-c3ccc(F)cc3)c(OC)c1)[C@H]1C(=O)N(C)C(=O)[C@H]12,-0.867,–
CCc1ccccc1OCC(=O)Nc1ccc(C)c(S(=O)(=O)N2CCCCCC2)c1,–,20.6 µM (active)
COc1ccc(NC(=O)C2CCN(S(=O)(=O)c3ccc4[nH]c(=O)oc4c3)CC2)c(OC)c1,12.8,–
Cc1nn(C)c(C)c1NS(=O)(=O)c1ccc(OC(F)(F)F)cc1,0.543,–
O=C(CCN1C(=O)c2ccccc2C1=O)Nc1ccncc1,0,–
O=C(Nc1cc(Cl)cc(Cl)c1)C(NCCCO)c1ccccc1 (stereo not given),-4,–
COc1ccc2ccccc2c1/C=N/NC(=O)c1cc(C)[nH]n1,-0.422,–
CCOC(=O)[C@H]1[C@H]2COc3cc(OC)ccc3[C@@H]2N2C(=O)CN(Cc3ccc(Cl)cc3)C(=O)[C@@]12C,-4.83,–
COc1ccc(CCNC(=O)CCc2cn(C)c3ccccc23)c(OC)c1,-7.21,–
O=c1ccc(S(=O)(=O)N2CCCC2)cn1Cc1nc(-c2ccccc2)no1,-15.5,–

SMILES,"activity change, negative = inhibition [%]",Potency
COc1ccc(CN(C(=O)CSc2nnc(-c3ccc(OC)c(OC)c3)o2)c2ccc(F)cc2)cc1,–,16.4 µM (active)
Cc1ccc(-c2csc(N3CCN(c4cc5c(cc4Cl)nc(-c4ccncc4)n5CCOCCO)CC3)n2)cc1,-27.4,–
COc1ccc2[nH]c3c(c2c1)CCN1C(=O)C(CC(=O)NCCc2ccccn2)C[C@H](C(=O)N2CCOCC2)[C@@]31C (stereo not given in full),12.1,–
O=C(NCc1cccs1)C1CCN(S(=O)(=O)c2ccc(Cl)cc2)CC1,8.41,–
CCOC(=O)C1=C(CCc2ccccc2)NC(=O)NC1c1ccc2ccccc2c1 (stereo not given),-12.5,–
Cc1cc(NC(=O)CCN2CCN(Cc3ccccc3)CC2)ccc1Br,-19.6,–
O=C(c1ccc(S(=O)(=O)N2CCCC2)cc1)N1CCN(c2ccccc2F)CC1,13.3,–
COc1ccc(CCNc2ncnc3nc[nH]c23)cc1OC,–,14.6 µM (active)
COc1ccc(CCNC(=S)N2CCN(S(=O)(=O)c3ccc(F)cc3)CC2)cc1,15.3,–
Cc1nc2ccccc2c(C)c1C(=O)c1ccc(F)cc1,–,14.6 µM (active)
O=C(Nc1ccncc1)c1ccc(Cl)c([N+](=O)[O-])c1,-21.7,–
CCc1ccnc(NC(=O)Nc2ccc(OCc3ccccc3)cc2)c1,11.6,–
Cc1ccc(C(=O)COC(=O)CCN2C(=O)C3C4CCC(C4)C3C2=O)cc1C (stereo not given),-2.83,–
O=S(=O)(c1ccc(F)cc1)N1CCN(Cc2ccccc2C(F)(F)F)CC1,-2.01,–
CCC(=O)Nc1ccc(C(=O)Nc2ccc3c(c2)C(=O)N(CC2CCCO2)C3=O)cc1 (stereo not given),-6.04,–
CCc1ccc(OCC2c3cc(OC)c(OC)cc3CCN2C(C)=O)cc1 (stereo not given),–,6.51 µM (active)
O=C(c1c(Cl)cccc1Cl)N1CCN(c2cccc3[nH]ccc23)CC1,–,18.3 µM (active)
CCOc1ccc(NS(=O)(=O)c2ccc(Cl)c(C(=O)N(C)Cc3cccnc3)c2)cc1,-12.3,–
C=CCSc1nnc(N2C(=O)C(O)=C(C(=O)c3ccco3)C2c2ccc(F)cc2)s1 (stereo not given),-9.68,–
CC(OC(=O)/C=C/c1ccccc1)C(=O)Nc1ccc(C(N)=O)cc1 (stereo not given),17.8,–
COc1ccc(Cl)cc1NC(=O)CN(C)C(=O)c1ccc2n[nH]nc2c1,14.2,–
CC(C)(C)n1nnnc1C(c1ccc(F)cc1)N1CCN(Cc2ccc3c(c2)OCO3)CC1 (stereo not given),14.9,–
Cc1cccc(-c2nc(Nc3ccc(O)cc3)c3ccccc3n2)c1,–,20.6 µM (active)
